The source of these data is PubChem BioAssay (EPA / NIEHS).

Molecules are shown by their SMILES. Activity calls are given as the source filed them. Rule for the calls: active = hit-call score of the fitted dose curve at least 0.9, where 1 is the maximum; inactive = score below 0.9.

A short description of this test: CCTE_Shafer_MEA_acute_cross_correlation_HWHM: CCTE's Neural Acute Assay for Cross Correlation at Half Width at Half Maximum, Shafer Lab (AID 2284026). As to the method: CCTE_Shafer_MEA_acute assay is conducted using Axion Biosystems 48 well microelectrode array (MEA) plates and Maestro recording system. Each well of the MEA plate contains a grid of 16 microelectrodes embedded in the culture surface. Electrically active cells, such as neurons, can be cultured over the electrodes, and electrical activity in these cells can be recorded extracellularly. The spontaneous firing of neurons is captured from each electrode on a microsecond timescale providing both temporally and spatially precise data. […] The CCTE_Shafer_MEA_acute assay uses primary cultures of rat cortical neurons. As these cultures mature over time, neural networks develop functional activity and form cohesive networks in which electrical activity can be highly coordinated. Baseline 40-minute recordings are made on days post-plating 13 or 15, followed by a secondary 40-minute recording after chemical exposure.CCTE_Shafer_MEA_acute_cross_correlation_HWHM is a component of the CCTE_Shafer_MEA_acute assay. It measures the distance along the x-axis (phase lag) from the left half maximum height to the center of the cross-correlogram of action potential firing during a recording in a microelectrode array (MEA) using Axion Biosystems Maestro 768 channel amplifier with the AxIS adaptive spike detector. Smaller values indicate a narrower correlogram (greater synchrony). The recordings before and after chemical treatment are used to calculate a percent change in the half width at half maximum of the cross-correlogram in each well.Data from the assay component CCTE_Shafer_MEA_acute_cross_correlation_HWHM was analyzed into 1 assay endpoint. This assay endpoint, CCTE_Shafer_MEA_acute_cross_correlation_HWHM, was analyzed in the negative analysis fitting direction relative to DMSO as the negative control and baseline of activity. Using a type of functional reporter, gain or loss-of-signal activity can be used to understand electrical activity.
Spontaneous activity in the cortical cultures was recorded using an Axion Biosystems Maestro 768 channel amplifier and Axion Integrated Studios (AxIS) v1.8 (or later) software. The amplifier recorded from all channels simultaneously (gain = 1200 x; sampling rate = 12.5 kHz/channel): raw signals were filtered with a Butterworth band-pass filter (300-5000 Hz), which filters out slower local field potentials leaving only fast potentials, i.e., "spikes", arising from extracellular currents associated with action potentials (Pine 2006; Wheeler and Nam 2011). On-line spike detection of filtered signals was conducted with the AxIS adaptive spike detector, using a threshold of 8x the root mean squared (rms) noise on each channel. Any electrodes with rms noise levels greater than 5 uV were grounded (e.g., no data were recorded). Once grounded, an electrode was grounded for the duration of the experiment. All recordings were conducted at 37 C. Wells were deemed usable if on the day of the exposure >/= 10 electrodes were active (defined as >/= 5 spikes/min). On DIV 13 or 15, a minimum of three wells from one cortical culture preparation were treated with each compound (0.03-40 uM). Prior to recording baseline activity, each mwMEA plate was placed in the Maestro at 37 C and allowed to sit for 20 min while firing rates stabilized. Baseline activity (40 min) was recorded before the addition of each compound. An additional 40 min of spontaneous activity was recorded in the presence of each compound. Changes in network parameters relative to baseline were assessed following compound treatment.
Take `Oc1c(Cl)cc(Cl)cc1Sc1cc(Cl)cc(Cl)c1O`: the AC50 was 9.62 µM (active).

Consider `OCC(CO)(CBr)CBr`, for which the result was inactive.

On to `CCC(C)c1ccccc1O` (stereo not given), for which the AC50 is 8.95 µM (active). `Oc1ccc(Cc2ccccc2O)cc1`: the call was inactive. On to `CCCCC=O`, for which the molecule was classed as inactive. On to `CC(=O)Nc1ccc(O)cc1`, for which the outcome was inactive. Still for that read-out and setting: the value for `O=C1NS(=O)(=O)c2ccccc21` was “inactive”. For the molecule `N=C(N)c1ccc(OCCCCCOc2ccc(C(=N)N)cc2)cc1`, the AC50 is 32 µM (active).

Take `O=C(CCCN1CCC(O)(c2ccc(Cl)cc2)CC1)c1ccc(F)cc1`: the outcome was inactive.

On to `CCCCCCCCCCCC`, for which the result was inactive.
